TRPM1 prom inh: reduces MITF-dependent TRPM1 promoter luciferase signal. SK-MEL-5 TRPM1 promoter luciferase, 24 h. inhibition, % at 12.5 µM. hit rate 0.83% among 330,000;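 active means mean inhibition across replicates of 60% or more, whatever share of single replicates reaches that level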
697 NFkB inh: inhibitors of the PMA/ionomycin-induced NF-kB reporter in 697 B cells | AID 435022 | inhibition, % at 4 µM | 697 B-cell NF-kB luciferase reporter, 16 h | hit rate 0.33% among 330,000; in the data active means inhibition above about 35%
Gli-Sufu antag: blocks Gli-Sufu signaling in a luciferase reporter | Sufu-KO-LIGHT fibroblasts, Gli luciferase reporter luminescence | inhibition, % at 5 µM | hit rate 0.74% among 340,000 | AID 588413;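 active means inhibition above about 55%, limit read from the data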
Shn3 inh set2: Schnurri-3 reporter inhibition in Clone20 osteoblasts | inhibition, % at 12.5 µM | AID 588674 | Clone20 osteoblast Shn3 3'UTR firefly luciferase, 24 h | hit rate 0.52% among 360,000;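 active means mean inhibition of at least 75% with every replicate also reaching 75%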
Jurkat NFkB inh: lowers PMA/ionomycin-induced NF-kB signal in Jurkat cells; inhibition, % at 4 µM; hit rate 0.53% among 330,000; PMA/ionomycin-induced NF-kB luciferase reporter, luminescence; in the data active means inhibition above about 50%
EBV LMP1 NFkB: inhibitors of Epstein-Barr LMP1-induced NF-kappaB reporter; LMP1-induced NF-kappaB luciferase reporter cells, luminescence; AID 504558; hit rate 0.69% among 350,000; inhibition, % at 12.5 µM; in the data active means inhibition above about 41%
Of the large screens only hits and unclear results are named; the others gave an inactive call. The list is not random: actives were taken first. Their share in the collection is about 2.3%.

COc1ccc(S(=O)(=O)N2CCCCC2)cc1NC(=O)c1ccc([N+](=O)[O-])o1	TRPM1 prom inh 85
Cc1ccc(NC2=C(Cl)C(=O)OC2OC(=O)c2ccco2)cc1 (configuration not stated)	none
Cc1nn(-c2ccccc2)c(Cl)c1C1C(C#N)=C(N)Oc2n[nH]c(C)c21 (configuration not stated)	EBV LMP1 NFkB 53
COc1ccc(CCNc2oc(-c3cccc4ccccc34)nc2P(=O)(OC)OC)cc1OC	none
CCC(C)n1ncn(-c2ccc(N3CCN(c4ccc(OCC5COC(Cn6cncn6)(c6ccc(Cl)cc6Cl)O5)cc4)CC3)cc2)c1=O (configuration not stated)	EBV LMP1 NFkB 91
CS(=O)(=O)c1ccc(C(=O)OCC(=O)N2CCOCC2)cc1[N+](=O)[O-]	Shn3 inh set2 95 (no result: TRPM1 prom inh, 697 NFkB inh, Gli-Sufu antag, Jurkat NFkB inh, EBV LMP1 NFkB)
C/C(=N\NC(=O)c1cc(C)[nH]n1)c1cccs1	none
C=CCN=C1NN=C(c2cc(C)n(CC=C)c2C)CS1	TRPM1 prom inh 84, Gli-Sufu antag 71, EBV LMP1 NFkB 53
C#CCN(C[C@@H]1[C@@H](OC(=O)NCCCCCC)[C@@H](OC(=O)NCCCCCC)Cn2c(=O)ccc(=O)n21)S(=O)(=O)c1ccc(C)cc1	EBV LMP1 NFkB 90 (no result: TRPM1 prom inh, 697 NFkB inh, Gli-Sufu antag, Jurkat NFkB inh)
CCN(CC)C(=O)Cn1c(=O)n(CCCC(=O)NCc2ccccc2)c(=O)c2sccc21	none
COc1ccc(-n2nc3c(N4CCC(C(=O)NCc5cccc(C)c5)CC4)nnc(C)c3c2C)cc1	TRPM1 prom inh 95.1, Gli-Sufu antag 74.1
COc1ccc2cc(-c3cc(C(=O)OCC(=O)Nc4c(C)n(C)n(-c5ccccc5)c4=O)c4ccccc4n3)ccc2c1	EBV LMP1 NFkB 58 (no result: 697 NFkB inh, Jurkat NFkB inh)
CCc1c(C)c2c(C)nn(-c3ccccc3)c2oc1=O	none
COc1ccc(NC2=Nc3ccccc3N3C2=Nc2c(c(C)nn2-c2ccc(C)cc2)C3c2cccnc2)cc1 (configuration not stated)	none
Nc1ccc(N=Nc2ccccc2O)c(N)c1	none (no result: TRPM1 prom inh, EBV LMP1 NFkB)
Cc1cc(C(=O)C[N+]2(C)CCOCC2)c(C)n1-c1ccc(Br)cc1	none
CC(=O)C1CCC2C3CC=C4CC(SC(=N)N)CCC4(C)C3CCC12C (configuration not stated)	TRPM1 prom inh 90, Shn3 inh set2 inconclusive (no result: 697 NFkB inh, Jurkat NFkB inh)
CC1=C(C)C(=O)C(CCCCC#CCCCC#CCO)=C(C)C1=O	EBV LMP1 NFkB 43
Cc1ccc(-c2cc(-c3ccccc3Cl)[nH]n2)c(O)c1	none
Cc1cc(NCCCCCCCNc2cc(C)nc3cc([N+](=O)[O-])ccc23)c2ccc([N+](=O)[O-])cc2n1	TRPM1 prom inh inconclusive, Shn3 inh set2 86, EBV LMP1 NFkB 79 (no result: 697 NFkB inh, Jurkat NFkB inh)
Cn1nnnc1Sc1ncnc2scc(-c3cccs3)c12	TRPM1 prom inh 88, EBV LMP1 NFkB 53
CCOc1ccc(-c2nc(CSCC(=O)N3CCN(C(=O)c4ccco4)CC3)c(C)o2)cc1	none
CC(=O)N(Cc1ccc(F)cc1)C1=C(NCc2ccccc2)C(=O)c2ccccc2C1=O	TRPM1 prom inh 98, Gli-Sufu antag 92, EBV LMP1 NFkB 53 (no result: 697 NFkB inh, Jurkat NFkB inh)
CC1CC(C)(C)C2=NCCN21 (configuration not stated)	none (no result: TRPM1 prom inh, 697 NFkB inh, Gli-Sufu antag, Jurkat NFkB inh)
CC(O)Cn1ccccc1=N (configuration not stated)	none
Cc1ccc(S(=O)(=O)/N=C2/C=C(Sc3ncn[nH]3)C(=O)c3ccccc32)cc1	TRPM1 prom inh 91, Shn3 inh set2 98, EBV LMP1 NFkB 64 (no result: 697 NFkB inh, Jurkat NFkB inh)
N#CCCN(C(=O)CCl)c1cccc(Cl)c1	EBV LMP1 NFkB 45
c1ccc2cc(N3CCCCC3)ccc2c1	none (no result: 697 NFkB inh, Jurkat NFkB inh)
C[C@]12CC[C@H]3[C@@H](CCC4=CC(=O)CC[C@@]43C)[C@@H]1CC[C@@H]2C(=O)CO	EBV LMP1 NFkB 66
COc1ccc(S(=O)(=O)N2CCCCC2)cc1NC(=O)c1ccco1	none
Cc1ccc(C2(c3ccccc3)NC(=O)N(CC(=O)NC3CCCCC3)C2=O)cc1C (configuration not stated)	none
C#CCOCCOCCOCCNc1nc(N2CCN(C(=O)[C@H]([C@@H](C)O)n3cc(CCCCN)nn3)CC2)nc(N2CCN(C(=O)[C@H](CCCCN)n3cc(CCC(=O)O)nn3)CC2)n1	none
N#CC1(NC(=O)CSc2nnc(Cc3ccccc3)o2)CCCCC1	none
COc1ccc(NC(=S)N2CCN(C)CC2)cc1	none (no result: TRPM1 prom inh, EBV LMP1 NFkB)
CCCCc1c(CCC)c(=N)c2ccccc2n1C	Gli-Sufu antag 76
CCOC(=O)CSc1nc2sc(C)c(C)c2c(=O)[nH]1	none
CC[C@H](C)C(C(=O)N1CCN(C(=O)OC(C)(C)C)CC1)n1cc(C(CO)NC(=O)OC(C)(C)C)nn1 (some centres not stated)	none
COc1ccc2oc(=O)c(C(=O)Nc3cccc(C)c3)cc2c1	none
Cc1[nH]nc2c1-c1nc3ccccc3nc1C(C)(C)C2	Shn3 inh set2 89
N/C(=N\OC(=O)Cc1ccccc1)c1cccnc1	none
CC(C)(C)c1ccc(/C=C(\c2nc3ccccc3[nH]2)S(=O)(=O)c2ccccc2)cc1	TRPM1 prom inh 91, Shn3 inh set2 94
CCS(=O)(=O)c1ncc(Cl)c(C(=O)Nc2ccc(S(=O)(=O)N3CCCC(C)C3)cc2)n1 (configuration not stated)	TRPM1 prom inh 104, Shn3 inh set2 98
COc1ccc(C(=O)NCc2nnc(SCC(=O)Nc3cccc(C(F)(F)F)c3)o2)cc1OC	none
C#CCn1c(=NC(=O)c2ccc(S(=O)(=O)N3CCc4ccccc4C3)cc2)sc2cc(S(N)(=O)=O)ccc21	TRPM1 prom inh 90, Shn3 inh set2 97
COc1cnc(-c2ccccn2)nc1NC(C)C	TRPM1 prom inh 66, Shn3 inh set2 92
Cc1ccc(-n2nc3c(N4CCC(C(=O)NCc5ccccc5C)CC4)nnc(C)c3c2C)cc1	TRPM1 prom inh 93.8
COc1cc(NC(=O)CSc2ccc(-c3ccccn3)nn2)cc(OC)c1	none
CCC(NC(C)C)C(O)c1ccc(O)c2[nH]c(=O)ccc12 (configuration not stated)	EBV LMP1 NFkB 74
CC(=O)c1cccc(NC(=O)COC(=O)c2ccc(S(C)(=O)=O)c([N+](=O)[O-])c2)c1	none
Nc1c(Cl)ncnc1N/N=C/c1ccc2ccccc2n1	Gli-Sufu antag 66 (no result: 697 NFkB inh, Jurkat NFkB inh)
COC(=O)[C@H](C)NC(=O)Nc1cccc(C)c1	EBV LMP1 NFkB 49
CC1(C)CC[C@]2(C(=O)n3ccnc3)CC[C@]3(C)[C@H](C(=O)C=C4[C@@]5(C)C=C(C#N)C(=O)C(C)(C)[C@@H]5CC[C@]43C)[C@@H]2C1	TRPM1 prom inh 94, Gli-Sufu antag 93, Shn3 inh set2 94, EBV LMP1 NFkB 90 (no result: 697 NFkB inh, Jurkat NFkB inh)
CC1=CN2C(=N)/C(=C/c3ccc([N+](=O)[O-])o3)C(=O)N=C2S1	TRPM1 prom inh 89, Shn3 inh set2 94 (no result: 697 NFkB inh, Jurkat NFkB inh)
CC(=O)Nc1cc(-c2ccc(C(=O)N3CCOCC3)cc2)cn2c(-c3cccc(C(C)=O)c3)cnc12	none (no result: TRPM1 prom inh, 697 NFkB inh, Gli-Sufu antag, Jurkat NFkB inh, EBV LMP1 NFkB)
CNC(=S)N(CCc1c(C)[nH]c2ccc(C)cc12)Cc1cc(OC)c(OC)c(OC)c1	none (no result: TRPM1 prom inh)
Cc1ccc(C(=O)NCC(c2ccc(F)cc2)N2CCOCC2)cc1S(=O)(=O)N1CCOCC1 (configuration not stated)	none (no result: 697 NFkB inh, Jurkat NFkB inh)
Cn1nnnc1Sc1ncnc2scc(-c3ccsc3)c12	TRPM1 prom inh 82, EBV LMP1 NFkB 43
Cc1ccc(/C=C2/CNC/C(=C/c3ccc(C)cc3)C2=O)cc1	TRPM1 prom inh 91, EBV LMP1 NFkB 80 (no result: 697 NFkB inh, Jurkat NFkB inh)

Screens: PubChem BioAssay, several laboratories
